Data as given in PubChem BioAssay (NCATS).
Where “and” joins values, the source holds several entries; their conditions need not be identical. Equal values may be shown once. Inconclusive results are not listed. Calls of active or inactive are those of the source. Calls follow the shape of the dose curve; as a rule, active = well fitted inhibition curve with a large enough effect; inconclusive = small, poorly fitted or top-dose-only effect; inactive = flat fitted curve, though single readings scatter.

Tests used:
Test in all cases: Cytotoxic Profiling of Annotated Libraries Using Quantitative High-Throughput Screening (AID 1296008); also: nearly all actives have a fitted effect of over 60% in size
Details in all cases: Five cell lines viability, CellTiter-Glo ATP luminescence, 48-72 h; max response: stronger effect = lower value
CRL-7250 = normal cell line; test system: CRL-7250
How it was run: (§1)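 Cells exposed to compounds for 48 or 72 hr at 37 degrees Celsius. Viability read as ATP-coupled luminescence with CellTiter-Glo after 10 min at room temperature.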

HEK293 = test system: HEK293
How it was run: as §1

HaCat = test system: HaCat
How it was run: as §1

KB-3-1 = test system: KB-3-1
How it was run: as §1

NIH3T3 = test system: NIH3T3
How it was run: as §1
% is scaled to controls: 0 for no effect and ±100 for the full control effect; potency is read from the fitted curve at half-maximal effect.

CC1C/C=C/C(O)C(O)CC/C=C/c2cc(O)cc(O)c2C(=O)O1 (stereo not given)
inactive: outcome (CRL-7250) | outcome (HEK293) | max response (HaCat) -2.35% | max response (KB-3-1) 0.529% | max response (NIH3T3) 3.47%

CCc1c(C(=O)C(N)=O)c2c(OCC(=O)OC)cccc2n1Cc1ccccc1
inactive: outcome (CRL-7250) | outcome (HEK293) | max response (HaCat) -4% | outcome (KB-3-1) | max response (NIH3T3) -0.844%

C[C@H]1O[C@@H](O[C@H]2C[C@@H](O)[C@]3(CO)C4C(CC[C@]3(O)C2)[C@@]2(O)CC[C@H](C3=CC(=O)OC3)[C@@]2(C)C[C@H]4O)[C@@H](O)[C@@H](O)[C@H]1O (stereo not given in full)
active: Potency (CRL-7250) 122 nM | Potency (HEK293) 343 nM | Potency (HaCat) 968 nM | Potency (KB-3-1) 432 nM
inactive: outcome (NIH3T3)

COc1cc(CCNCc2ccccc2O)c(OC)cc1C#N
inactive: outcome (CRL-7250) | max response (HEK293) 2.88% | outcome (HaCat) | outcome (KB-3-1) | max response (NIH3T3) 4.5%

CCN1CC2(COC)C3[C@@H](OC)C4C1C3(C1C[C@]3(O)[C@H](OC(=O)c5ccccc5)C1[C@]4(OC(C)=O)[C@@H](O)[C@@H]3OC)[C@H](OC)C[C@H]2O (stereo not given in full)
inactive: max response (CRL-7250) -8.46% | max response (HEK293) -1.66% | max response (HaCat) 3.92% | outcome (KB-3-1) | outcome (NIH3T3)

CC[C@H]1CN2CC[C@H]1C[C@@H]2[C@@H](O)c1ccnc2ccc(OC)cc12
inactive: outcome (CRL-7250) | outcome (HEK293) | outcome (HaCat) | max response (KB-3-1) 5.11% | outcome (NIH3T3)

Oc1ccc2c3c1O[C@H]1[C@H](N(CCCl)CCCl)CC[C@@]4(O)[C@@H](C2)N(CC2CC2)CC[C@]314
inactive: max response (CRL-7250) -3.35% | max response (HEK293) 0.595% | max response (HaCat) -4.26% | outcome (KB-3-1) | outcome (NIH3T3)

CC1=C2C(=O)C3[C@@H](CC=C4C[C@@H](O)CC[C@@]43C)[C@@H]2CC[C@]12O[C@@H]1C[C@H](C)CN[C@H]1[C@H]2C (stereo not given in full)
inactive: outcome (CRL-7250) | max response (HEK293) -3.9% | outcome (HaCat) | outcome (KB-3-1) | outcome (NIH3T3)

CC(=O)O[C@H]1C[C@@H](OC(C)=O)C(C)(C)C2C[C@@H](O)[C@]3(C)C(CC[C@@]4(C)[C@H](C5=CC(=O)OC5O)C[C@H]5O[C@]543)[C@]21C (stereo not given in full)
inactive: max response (CRL-7250) 2.14% | outcome (HEK293) | max response (HaCat) -10.3% | max response (KB-3-1) 6.85% | outcome (NIH3T3)

C[C@@](O)(COc1ccc(C#N)cc1)C(=O)Nc1ccc(C#N)c(C(F)(F)F)c1
inactive: max response (CRL-7250) -2.54% | outcome (HaCat) | max response (KB-3-1) 2.83% | outcome (NIH3T3)
active: Potency (HEK293) 14600 nM

Cc1cc(C(=O)CN2CCCC2)c(C)n1-c1ccc(F)cc1
inactive: max response (CRL-7250) 1.13% and -6.04% | max response (HEK293) -9.04% | max response (HaCat) 1.57% and -29% | max response (KB-3-1) 2.15% and -9.06% | max response (NIH3T3) 1.34% and -18.5%

CN1[C@@H]2CC[C@H]1CC(OC(=O)C1C=Nc3ccccc31)C2 (stereo not given in full)
inactive: max response (CRL-7250) 0.829% | max response (HEK293) -5.26% | max response (HaCat) 2.07% | max response (KB-3-1) 7.85% | outcome (NIH3T3)

CC(C)(O)[C@H]1O[C@H]2CC[C@@]3(C)[C@@](O)(CC[C@H]4Cc5c([nH]c6ccccc56)[C@@]43C)C2=CC1=O
inactive: max response (CRL-7250) -14.1% | max response (HEK293) 2.88% | max response (HaCat) 0.588% | max response (KB-3-1) 9.13% | outcome (NIH3T3)

Cn1ncnc1COc1nn2c(-c3c(F)cccc3F)nnc2cc1C1CCC1
inactive: outcome (CRL-7250) | outcome (HEK293) | outcome (HaCat) | outcome (KB-3-1) | max response (NIH3T3) 2.04%

CN(C(=O)Cc1ccccc1)C(CN1CCCC1)c1ccccc1 (stereo not given)
inactive: max response (CRL-7250) 0.97% | max response (HEK293) 0.503% | max response (HaCat) 2.22% | max response (KB-3-1) -9.97% | outcome (NIH3T3)

COC1CC(OC2CCC3(C)C(=CCC4C3CCC3(C)C(C(C)OC5OC(COC6OC(CO)C(O)C(O)C6O)C(O)C(O)C5O)CCC43O)C2)OC(C)C1OC1OC(C)C(O)C(OC)C1O (stereo not given)
inactive: max response (CRL-7250) -7.32% | max response (HEK293) -6.75% | outcome (HaCat) | max response (KB-3-1) 9.26% | outcome (NIH3T3)

COC1CC(OC2CCC3(C)C(CCC4C3CCC3(C)C(C5=CC(=O)OC5)C(OC(C)=O)CC43O)C2)OC(C)C1OC1OC(CO)C(O)C(O)C1O (stereo not given)
inactive: outcome (NIH3T3)
active: Potency (CRL-7250) 544 nM | Potency (HEK293) 1220 nM | Potency (HaCat) 2430 nM | Potency (KB-3-1) 1090 nM

Cc1cn(C[C@H](N)C(=O)O)c(=O)n(Cc2cc(-c3ccccc3)sc2C(=O)O)c1=O
inactive: max response (CRL-7250) -1.8% | max response (HEK293) -3.99% | max response (HaCat) -2.49% | outcome (KB-3-1) | outcome (NIH3T3)
